What all share (assay): NCI-60 one-dose screen, 48 h (100 = growth as untreated, 0 = no growth, -100 = all killed)
Assay [1] has as its system HCT-15 colon. As to conditions: 10 µM unless noted.
Assay [2] deals with HT29 colon.
Assay [3] has as its system SNB-75 CNS.
Assay [4] concerns SNB-19 CNS.
The subject of assay [5] is U251 CNS.
The subject of assay [6] is PC-3 prostate.
Assay [7] relates to LOX IMVI melanoma.
Assay [8] deals with SK-MEL-2 melanoma.
Assay [9] has as its system EKVX NSCLC.
For assay [10], the system named is UO-31 renal. As to conditions: 10 µM unless noted.
For assay [11], the system named is TK-10 renal.
For assay [12], the system named is ACHN renal. As to conditions: 10 µM unless noted.
In assay [13] the test system is CAKI-1 renal. The note with it: 10 µM unless noted.
In assay [14] the test system is A498 renal. As to conditions: 10 µM unless noted.
For assay [15], the system named is CCRF-CEM leukemia.
Assay [16] relates to MOLT-4 leukemia.
Assay [17] deals with SK-MEL-5 melanoma.
The subject of assay [18] is UACC-62 melanoma.
For assay [19], the system named is SN12C renal.
For assay [20], the system named is SK-MEL-28 melanoma. The note with it: 10 µM unless noted.

Values joined by “and” are separate entries in the source; they are usually repeats but may differ in a detail not shown here. Identical values can stand only once. Compounds without any hit were thinned out: in the full panel of roughly 83,000, 20% have a hit.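 96-well plates, one dose, 48 hours. Percent growth reported; active if below 10.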 Active and inactive are the calls of the source.

Take `C=C1C(=O)O[C@H]2[C@H]1CC/C(COC(=O)NC1CCC(O)CC1)=C\CC[C@@]1(C)O[C@@H]21` (some centres not stated): the growth in [1] was 92.2% (inactive) and 85.3% (inactive); in [2] (10 µM unless noted) it was 60% (inactive) and 43.7% (inactive); in assay [3] (10 µM unless noted) it was 71% (inactive) and 71.7% (inactive); in assay [4] (10 µM unless noted) it was 100% (inactive) and 99.5% (inactive); in [5] (10 µM unless noted), 91.8% (inactive) and 88.3% (inactive); in [6] (10 µM unless noted), 95.5% (inactive) and 90.6% (inactive). The growth was 90.3% (inactive) and 86.9% (inactive) in assay [7] (10 µM unless noted); 91.2% (inactive) and 86.1% (inactive) in assay [8] (10 µM unless noted); 72.8% (inactive) and 67.5% (inactive) in [9] (10 µM unless noted); 78.9% (inactive) and 70.1% (inactive) in assay [10]; 75.2% (inactive) and 71.5% (inactive) in assay [11] (10 µM unless noted); 54.3% (inactive) and 45% (inactive) in assay [12]. The growth in assay [13] is 70.3% (inactive) and 64% (inactive); in assay [14], 105% (inactive) and 101% (inactive); in assay [15] (10 µM unless noted), 16.1% (inactive) and 12.7% (inactive); in assay [16] (10 µM unless noted), 69.5% (inactive) and 63.2% (inactive).
For `COc1ccc2cc3[n+](cc2c1OC)CCc1cc2c(cc1-3)OCO2`, the growth is 105% (inactive) and 93.4% (inactive) in assay [1]; 93.8% (inactive) and 74.1% (inactive) in assay [2] (10 µM unless noted); 85.5% (inactive) and 81% (inactive) in assay [3] (10 µM unless noted); 38.6% (inactive) and 42.2% (inactive) in [4] (10 µM unless noted); 25.2% (inactive) and 28.7% (inactive) in [5] (10 µM unless noted); 60.1% (inactive) and 60.6% (inactive) in assay [6] (10 µM unless noted). Also, the growth in [17] (10 µM unless noted) is 7.33% (active) and 24.3% (inactive); in assay [18] (10 µM unless noted) it was 54.8% (inactive) and 64.9% (inactive); in assay [7] (10 µM unless noted), 83.6% (inactive) and 86.5% (inactive); in assay [8] (10 µM unless noted), 90.7% (inactive) and 104% (inactive); in assay [9] (10 µM unless noted), 26.3% (inactive) and 65.5% (inactive); in [19] (10 µM unless noted), 30.2% (inactive) and 49.2% (inactive). The growth is 76.3% (inactive) and 84.2% (inactive) in [10]; 137% (inactive) and 98.3% (inactive) in [11] (10 µM unless noted); 91.2% (inactive) in assay [12]; 86.8% (inactive) and 90.8% (inactive) in assay [14]; 70.8% (inactive) and 67% (inactive) in assay [15] (10 µM unless noted); 66% (inactive) and 54.8% (inactive) in assay [16] (10 µM unless noted).
In the case of `CC#C[C@]1(O)CC[C@H]2[C@@H]3CCC4=CC(=O)CCC4=C3[C@@H](c3ccc4c(c3)OCO4)C[C@@]21C`, the growth is 102% (inactive) in assay [2] (10 µM); -19.2% (active) in assay [2] (100 µM); 58.6% (inactive) in assay [3] (10 µM); -6.95% (active) in [3] (100 µM); 75.8% (inactive) in [4] (10 µM); 4.26% (active) in assay [4] (100 µM). The growth in assay [5] (10 µM) was 76.1% (inactive); in [5] (100 µM) it was -49.5% (active); in assay [6] (10 µM), 67.4% (inactive); in assay [6] (100 µM), 0.372% (active); in [17] (10 µM) it was 83.6% (inactive); in [17] (100 µM), -80.3% (active). Besides, the growth in assay [18] (10 µM) was 56.6% (inactive); in assay [18] (100 µM) it was -50.1% (active); in assay [7] (10 µM) it was 83.7% (inactive); in assay [7] (100 µM) it was -89.6% (active); in [8] (10 µM) it was 71.1% (inactive); in [8] (100 µM), -50.8% (active). In addition, the growth in assay [9] (10 µM) is 72.4% (inactive); in assay [9] (100 µM), -10.7% (active); in assay [19] (10 µM), 91.2% (inactive); in assay [19] (100 µM) it was -16.1% (active); in assay [11] (10 µM), 69.9% (inactive); in assay [11] (100 µM) it was -25.2% (active). Also, the growth in assay [12] was 80.4% (inactive); in assay [15] (10 µM), 89.9% (inactive); in assay [15] (100 µM), -11.2% (active); in assay [16] (10 µM) it was 69.2% (inactive); in assay [16] (100 µM), -7.79% (active).
For the molecule `N#CCCOc1ccccc1`, the growth in [1] is 97.5% (inactive); in assay [2] (10 µM unless noted), 100% (inactive); in assay [3] (10 µM unless noted), 101% (inactive); in assay [4] (10 µM unless noted) it was 108% (inactive); in [6] (10 µM unless noted), 88.7% (inactive); in [17] (10 µM unless noted), 105% (inactive). The growth in [18] (10 µM unless noted) was 127% (inactive); in assay [7] (10 µM unless noted), 102% (inactive); in assay [20], 101% (inactive); in assay [8] (10 µM unless noted), 89.4% (inactive); in assay [19] (10 µM unless noted), 99.8% (inactive); in assay [10], 92.8% (inactive). For the same molecule, the growth is 97.2% (inactive) in [11] (10 µM unless noted); 102% (inactive) in assay [12]; 91.6% (inactive) in assay [13]; 101% (inactive) in assay [14]; 95.7% (inactive) in assay [15] (10 µM unless noted); 90.4% (inactive) in [16] (10 µM unless noted).
Consider `COc1cc(C(=O)N/N=C/c2ccc(N(C)C)cc2)cc(OC)c1OC`, for which the growth in assay [1] was 20% (inactive); in assay [3] (10 µM unless noted) it was 38.4% (inactive); in assay [4] (10 µM unless noted) it was 53.3% (inactive); in [5] (10 µM unless noted), 3.96% (active); in [6] (10 µM unless noted) it was 25.4% (inactive); in assay [17] (10 µM unless noted) it was 7.49% (active). Moreover, the growth was 43.1% (inactive) in [18] (10 µM unless noted); 20.5% (inactive) in assay [7] (10 µM unless noted); 53.8% (inactive) in [20]; 75.7% (inactive) in assay [9] (10 µM unless noted); 41.3% (inactive) in [19] (10 µM unless noted); 45.1% (inactive) in assay [12]. For the same molecule, the growth in [13] was 68.3% (inactive); in assay [14], -3.05% (active); in [15] (10 µM unless noted), 8.58% (active); in [16] (10 µM unless noted), -0.126% (active).

The values above are taken from PubChem BioAssay (NCI).
